Measured values reported in article PMC5700166.
Changes are numbered by the printed parent chain.

Tests used:
Assay in all cases: protein-binding microarray (PBM); PBM: ~300 nM protein, 6 mM HEPES pH 7.8, 80 mM KCl, 0.5 mM EDTA, 0.5 mM EGTA, 6% glycerol, 35 ng/ul poly-dIdC, 1% milk, 1 h, room temperature; Ap Aiptasia and Nv Nematostella (sea anemones) / Co Capsaspora / Aq Amphimedon (sponge) / Dm Drosophila / Hu human; RHD is the Rel homology domain; high values mean tight binding
Settings in all cases: dsDNA, one strand shown
GST-Ap-NF-kB RHD = biological target: T1, GST-Ap-NF-kB RHD (Exaiptasia pallida (Aiptasia), UniProt A0A913YAJ5 2-422)
T1 sequence: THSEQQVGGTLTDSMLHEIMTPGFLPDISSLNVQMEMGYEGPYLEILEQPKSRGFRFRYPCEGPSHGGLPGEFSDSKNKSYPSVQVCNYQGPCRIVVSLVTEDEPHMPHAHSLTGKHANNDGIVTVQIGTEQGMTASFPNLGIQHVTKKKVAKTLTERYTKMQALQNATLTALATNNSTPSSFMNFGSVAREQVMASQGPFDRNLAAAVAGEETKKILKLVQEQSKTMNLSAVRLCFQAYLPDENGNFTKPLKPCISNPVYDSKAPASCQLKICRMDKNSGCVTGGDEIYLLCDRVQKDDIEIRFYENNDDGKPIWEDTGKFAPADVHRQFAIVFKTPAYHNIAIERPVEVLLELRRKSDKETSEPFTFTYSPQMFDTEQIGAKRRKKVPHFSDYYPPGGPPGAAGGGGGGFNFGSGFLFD

[1] = biological target: T2, GST-Nv-NF-kB (Cys allele) (Nematostella vectensis, UniProt E5G601 2-411)
T2 sequence: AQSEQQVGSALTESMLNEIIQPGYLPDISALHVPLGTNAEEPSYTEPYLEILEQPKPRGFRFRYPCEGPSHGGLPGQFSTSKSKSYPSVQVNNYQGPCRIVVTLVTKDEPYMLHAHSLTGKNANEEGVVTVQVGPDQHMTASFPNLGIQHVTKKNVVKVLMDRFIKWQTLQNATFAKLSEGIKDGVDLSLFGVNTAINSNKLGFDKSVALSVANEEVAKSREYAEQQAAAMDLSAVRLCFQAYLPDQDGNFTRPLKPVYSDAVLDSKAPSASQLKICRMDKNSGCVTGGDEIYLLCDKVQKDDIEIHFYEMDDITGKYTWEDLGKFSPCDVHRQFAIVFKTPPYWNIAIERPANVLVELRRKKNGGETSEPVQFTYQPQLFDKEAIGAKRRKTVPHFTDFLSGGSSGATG

[2] = biological target: T3, GST-Nv-NF-kB (Ser allele) (Nematostella vectensis, UniProt A7UNT2 2-411)
T3 sequence: T2 sequence with Q21R, C66S, S207N, E215Q, V217A, E225K, A268E, D399E

GST-Co-NF-kB = biological target: T4, GST-Co-NF-kB (Capsaspora owczarzaki, UniProt F1ARL5 200-546)
T4 sequence: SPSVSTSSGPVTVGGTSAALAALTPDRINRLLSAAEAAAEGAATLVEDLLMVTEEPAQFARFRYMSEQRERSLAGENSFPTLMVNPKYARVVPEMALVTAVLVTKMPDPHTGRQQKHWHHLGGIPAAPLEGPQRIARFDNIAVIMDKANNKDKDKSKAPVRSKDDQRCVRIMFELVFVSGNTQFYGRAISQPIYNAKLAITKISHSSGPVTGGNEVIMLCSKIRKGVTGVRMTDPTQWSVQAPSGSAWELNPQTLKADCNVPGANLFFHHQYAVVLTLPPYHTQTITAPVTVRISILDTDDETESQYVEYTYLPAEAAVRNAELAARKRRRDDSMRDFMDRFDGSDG

GST-Dm-Relish = biological target: T5, GST-Dm-Relish (Drosophila melanogaster, UniProt Q94527 99-473)
T5 sequence: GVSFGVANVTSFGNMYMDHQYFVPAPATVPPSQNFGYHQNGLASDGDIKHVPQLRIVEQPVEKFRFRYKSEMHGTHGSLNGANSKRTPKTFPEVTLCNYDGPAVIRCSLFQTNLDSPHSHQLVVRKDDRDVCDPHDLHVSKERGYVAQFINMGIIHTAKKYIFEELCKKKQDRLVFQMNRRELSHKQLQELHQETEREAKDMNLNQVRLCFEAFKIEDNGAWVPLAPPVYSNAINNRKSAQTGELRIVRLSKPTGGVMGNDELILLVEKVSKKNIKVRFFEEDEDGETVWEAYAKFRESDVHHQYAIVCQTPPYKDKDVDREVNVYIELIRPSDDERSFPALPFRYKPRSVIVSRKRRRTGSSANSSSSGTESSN

GST-Aq-NF-kB = biological target: T6, GST-Aq-NF-kB (Amphimedon queenslandica, UniProt A9Y5G7 2-389)
T6 sequence: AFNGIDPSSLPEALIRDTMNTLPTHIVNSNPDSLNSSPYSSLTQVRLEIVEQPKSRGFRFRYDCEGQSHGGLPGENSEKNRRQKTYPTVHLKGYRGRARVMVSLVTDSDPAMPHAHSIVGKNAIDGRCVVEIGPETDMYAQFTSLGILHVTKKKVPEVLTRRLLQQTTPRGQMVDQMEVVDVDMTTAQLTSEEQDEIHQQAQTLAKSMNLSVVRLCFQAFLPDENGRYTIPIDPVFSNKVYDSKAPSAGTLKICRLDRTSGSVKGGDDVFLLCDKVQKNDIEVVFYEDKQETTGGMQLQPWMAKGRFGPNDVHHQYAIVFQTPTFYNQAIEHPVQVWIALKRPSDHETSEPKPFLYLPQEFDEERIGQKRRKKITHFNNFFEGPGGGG

| Sequence | binding signal (GST-Ap-NF-kB RHD) | binding signal [1] | binding signal [2] | binding signal (GST-Co-NF-kB) | binding signal (GST-Dm-Relish) | binding signal (GST-Aq-NF-kB) |
| --- | --- | --- | --- | --- | --- | --- |
| CCGATTAACATCAGGGGAAGCACTGATGTTAATCGGGTCTTGATTCGCTTGACGCTGCTG | 5.88 z-score | 6.43 z-score | 6.99 z-score | 4.4 z-score | 9.95 z-score | 6.83 z-score |
| CCGATTAACATCACGGGGGGAAATGATGTTAATCGGGTCTTGATTCGCTTGACGCTGCTG | 6.31 z-score | 6.61 z-score | 7.51 z-score | 11.2 z-score | 4.78 z-score | 5.52 z-score |
| CCGATTAACATCAAATTCCCACGTGATGTTAATCGGGTCTTGATTCGCTTGACGCTGCTG | 2.06 z-score | 3.63 z-score | 3.63 z-score | 2.77 z-score | 3.95 z-score | 2.61 z-score |
| CCGATTAACATCAAAAATTCCCATGATGTTAATCGGGTCTTGATTCGCTTGACGCTGCTG | 5.04 z-score | 7.75 z-score | 6.99 z-score | 5.2 z-score | 7.58 z-score | 6.55 z-score |
| CCGATTAACATCAGGGGGGGGCATGATGTTAATCGGGTCTTGATTCGCTTGACGCTGCTG | 4.94 z-score | 4.84 z-score | 4.15 z-score | 4.65 z-score | 3.78 z-score | 3.82 z-score |
| CCGATTAACATCACAGATTTCCCTGATGTTAATCGGGTCTTGATTCGCTTGACGCTGCTG | 3.88 z-score | 5.4 z-score | 7.17 z-score | 4.93 z-score | 2.66 z-score | 4.24 z-score |
